FBW7 activator: FBW7 E3 ligase activators, primary screen, biochemical, AlphaScreen, human. F-box/WD repeat-containing protein 7 (Homo sapiens), Q969H0. AlphaScreen FBW7–phospho-cyclin E peptide binding, activator screen. normalized activity (activation), % at 26.1 µM. 650,000 compounds, 0.13% hits; in the data active = normalized activity above about 1.9%;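 also: purified mutant Fbw7 with reduced substrate affinity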
Target sequence (Q969H0 whole entry, looked up): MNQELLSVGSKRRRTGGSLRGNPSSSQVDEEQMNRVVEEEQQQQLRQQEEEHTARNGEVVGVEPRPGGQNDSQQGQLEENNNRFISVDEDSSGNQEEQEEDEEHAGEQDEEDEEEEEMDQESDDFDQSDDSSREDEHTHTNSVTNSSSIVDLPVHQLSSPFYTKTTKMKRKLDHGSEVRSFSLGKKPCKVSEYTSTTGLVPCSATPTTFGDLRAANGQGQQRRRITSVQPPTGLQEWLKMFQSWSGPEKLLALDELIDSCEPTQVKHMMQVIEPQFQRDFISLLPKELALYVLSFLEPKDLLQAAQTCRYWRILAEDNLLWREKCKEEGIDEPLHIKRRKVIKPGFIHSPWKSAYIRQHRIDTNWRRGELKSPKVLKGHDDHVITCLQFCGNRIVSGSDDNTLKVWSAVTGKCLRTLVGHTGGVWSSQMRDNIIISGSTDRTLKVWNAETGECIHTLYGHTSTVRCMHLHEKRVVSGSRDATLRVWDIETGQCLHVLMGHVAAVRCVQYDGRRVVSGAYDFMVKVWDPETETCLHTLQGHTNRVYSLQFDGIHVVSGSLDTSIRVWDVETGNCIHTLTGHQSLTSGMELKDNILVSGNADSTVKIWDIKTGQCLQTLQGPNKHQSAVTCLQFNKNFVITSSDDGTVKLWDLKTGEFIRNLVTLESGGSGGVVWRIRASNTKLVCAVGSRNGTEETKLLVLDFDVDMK
MITF primary: MITF inhibitors, primary screen, biochemical, AlphaScreen, human; AlphaScreen MITF homodimerization, bead proximity signal; inhibition, % at 2.6 µM; 650,000 compounds, 0.91% hits; in the data active = inhibition above about 50%;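 also: 0% = vehicle wells with protein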
TEAD-YAP inh: TEAD-YAP interaction inhibition, primary screen, TEAD-YAP interaction inhibitor project, luminescence, HEK-TIYL cells; TEAD-Gal4/YAP UAS-luciferase luminescence; inhibition, % at 9.12 µM; 640,000 compounds, 1.4% hits; in the data active = inhibition above about 32%;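 also: 0% = median of test compound wells and 100% = reference inhibitor wells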
GPR151 ag: activators of human GPR151, primary screen, cell-based, PathHunter beta-arrestin, luminescence; G-protein coupled receptor 151 (Homo sapiens), Q8TDV0; PathHunter beta-arrestin GPR151 cells; activation, % at 11.2 µM; 650,000 compounds, 1% hits; AID 1508602, 2020; in the data active = activation above about 4.9%;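 also: 0% = median of compound wells and 100% = cells with positive control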
* = called active by the depositor. The list is not random: actives were taken first. Their share in the collection is about 3.5%.

SMILES	FBW7 activator	MITF primary	TEAD-YAP inh	GPR151 ag
O=C(CCC(=O)Nc1cccc(Cl)c1)N/N=C/c1ccccc1O	0	56*	7	0
CN1CCN(c2ccc(-c3ccc(C(=O)NC4CC4)s3)cc2)CC1	0	1	52*	-2
NC(=O)c1ncccc1Nc1ccnc(Nc2ccc(N3CCOCC3)cc2)c1	0	35	49*	0
O=C(/C=C/c1ccccc1Cl)Nc1ccc2c(c1)C(=O)NC2=O	0	16	2	0
C[Si](C)(C)c1nnn(-c2ccc(Nc3nccc(-c4cccc(NS(C)(=O)=O)c4)n3)cc2)c1N1CCOCC1	0	7	33*	0
CCCCc1ccc(N/C(N)=N/c2nc(C)cc(C)n2)cc1	0	7	54*	2
COc1cc(C(=O)Nc2ccccc2C(=O)Nc2ccccc2)cc(OC)c1OC	0	-8	53*	1
Cc1cc(Nc2ccccc2F)nc2cccc(O)c12	0	2	43*	2
Cc1noc(C)c1NC(=O)N1CCC2(CC1)NCCc1c2[nH]c2ccc(Cl)cc12	0	14	-5	-1
COc1ccc(Nc2ccnc3c(-c4cccc(CO)c4)cnn23)cn1	0	5	98*	-3
N/C(=N\OC(=O)c1cccc(Cl)c1)c1ccccn1	0	12	49*	-6
O=C(Nc1ccc(-c2nc3c(Cl)cc(Cl)cc3[nH]2)cc1)C1CCCCC1	0	-1	-10	1
CC(C)N(CCNc1nc(NC2CCC(O)CC2)nc2c1ncn2-c1ccsc1)C(C)C (stereo unspecified)	0	0	74*	-1
CCc1ccc(C(=O)N2CCN3C(=O)[C@H](CC4CCCCC4)NC(=O)[C@H]3C2)cc1	0	14	4	-1
O=C(OCc1cc(=O)oc2ccc3ccccc3c12)c1cc[n+]([O-])cc1	0	4	14	-2
O=[N+]([O-])c1cc(-c2cnc3ccccc3n2)ccc1N1CCCCCC1	1	15	71*	-1
O=c1[nH]c(Nc2ccccc2)nnc1Cc1ccccc1Cl	0	-7	4	0
NC(=O)c1c(NC(=O)COC(=O)CN2C(=O)C3CCCCC3C2=O)sc2c1CCC2 (stereo unspecified)	0	-21	1	0
CCOc1cccc(/C=N/NC(=O)c2ccc(C)cc2C)c1O	-1	-4	0	0
COc1ccc(CCNc2cc(Nc3cnccn3)ncn2)cc1	0	12	3	-1
O=C(Nc1ccc2oc(-c3cc(Cl)ccc3Cl)nc2c1)c1ccccc1I	0	5	-5	0
CCCOc1ccccc1C1CC(=O)NC2=C1C(=O)CCC2 (stereo unspecified)	0	-9	50*	-1
COc1ccccc1-n1cc(CN2CCN3C(=O)[C@@H]4CCCN4C(=O)[C@H]3C2)cn1	0	-12	5	-1
NS(=O)(=O)c1ccc(N/N=C/c2ccccc2Cl)c([N+](=O)[O-])c1	0	3	6	0
C=CCc1cccc(/C=N\NC(=O)c2n[nH]c([N+](=O)[O-])n2)c1O	0	-2	11	-1
SMILES	FBW7 activator	MITF primary	TEAD-YAP inh	GPR151 ag
CCCC1(C2CCN(C3CCSCC3)CC2)NC(=O)N(CCC2CCCN2C)C1=O (stereo unspecified)	0	-17	4	1
CCN(Cc1ccncc1)Cc1ccc2c(c1)CN(C(=O)C(NC(C)=O)C(C)C)CCO2 (stereo unspecified)	0	7	0	-1
COC(=O)c1ccc(-c2nc3cc(Cl)c(N)cc3s2)cc1	0	-4	47*	-1
N#C/C(=C\c1ccc(O)c(O)c1)C(=O)c1ccc(O)c(O)c1	0	86*	5	0
Cc1ccc(-c2nnc(Nc3ccccc3)c3ccccc23)cc1S(=O)(=O)N1CCOCC1	0	-11	3	2
CC(C)OC(=O)Nc1ccc(Br)cc1	0	-10	-69	-2
NC(=S)N/N=C1/Cc2cccc3cccc1c23	0	0	-1	0
COc1ccccc1NC(=O)Cn1c(C)cc(=O)c2cccc(C)c21	0	-1	3	1
CCc1ccc(NC(=O)c2cc3c(C)nn(-c4ccccc4)c3s2)cc1	1	11	5	-1
CCCC(=O)NC(c1ccc(F)cc1)c1ccc2cccnc2c1O (stereo unspecified)	-1	31	86*	-1
CC1(Cc2cccc(C#N)c2)C(=O)Nc2ccc(-c3cccnc3)cc21 (stereo unspecified)	0	25	45*	1
O=C(N/N=C/c1cc(Br)cc(I)c1O)c1cccnc1	0	41	68*	0
COc1ccc2c(c1)CC(c1cnc3ccc(-c4cn[nH]c4)cc3n1)CO2 (stereo unspecified)	1	11	33*	0
Cc1ccc(Oc2ccc(S(=O)(=O)N3CCOCC3)cc2S(=O)(=O)N2CCOCC2)c(-n2nc3ccccc3n2)c1	0	0	2	0
Oc1ccc(C2NN=C(Cc3ccccc3)S2)c(O)c1 (stereo unspecified)	0	102*	8	0
CCOC(=O)c1sc(C)c(C(=O)NC2CCCCC2)c1N	0	12	-23	-2
Cc1ccc(NC(=O)CN2C(=O)N/C(=C/c3cccn3-c3ccc(C(=O)O)cc3)C2=O)cc1	0	79*	1	0
Clc1ccc(-c2nc(-c3ccccn3)no2)c(Cl)c1	0	8	98*	-11
COc1cc(C2C3=C(CCCC3=O)Nc3ccc4ncccc4c32)ccc1OC(C)=O (stereo unspecified)	0	17	54*	1
CCOC(=O)CSc1ncnc2scc(-c3ccc(F)cc3)c12	2.4*	-15	-15	0
CNC(=O)c1ccccc1Nc1cc(Nc2ccc3[nH]nc(C4=CCNCC4)c3c2)ncc1C(F)(F)F	0	2	-36	1
CCOc1ccc2nc(NC(=O)Cn3c(=O)oc4ccccc43)sc2c1	0	-9	5	0
Cc1cc2c(cc1C)CN(c1cccc(C(=O)NN)c1)C2	0	-7	38*	2
CC(C)OC(=O)CSC1=C(C#N)C(c2ccccc2)CC(=O)N1 (stereo unspecified)	0	-7	62*	1
Cc1cc(C(=O)N/N=C/c2ccc(O)c(O)c2O)c2ccccc2n1	-1	82*	17	-2
CN(C)CCNS(=O)(=O)c1ccc(Sc2nnnn2-c2ccccc2)c([N+](=O)[O-])c1	0	0	84*	1
CCOC(=O)C1=C(c2ccccc2)N=c2s/c(=C/c3cc([N+](=O)[O-])ccc3N3CCN(C)CC3)c(=O)n2C1c1cccs1 (stereo unspecified)	0	-14	-3	-1
CCOc1cc(C2Nc3ccc(C(=O)c4ccccc4)cc3NC3=C2C(=O)CCC3)ccc1O (stereo unspecified)	0	3	64*	1

Assay outcomes (PubChem BioAssay)
